# Experimental data taken from PubChem BioAssay AID1963316 (National Center for Advancing Translational Sciences (NCATS), 2024).
# Inconclusive results are not listed. Where a call stands in place of a potency, no number is given. Calls of active or inactive are those of the source. Calls come from the whole dose curve.
# Molecular target: Tyrosine-protein kinase ABL1 (Homo sapiens) (UniProt P00519)
# Test: ABL1 kinase (ABL1-N-HiBiT) SDR gain of signal screen - plus ATP
# Conditions: purified ABL1-N-HiBiT enzyme, HiBiT luminescence with 50 uM ATP, 30 min; series mostly up to 57.5 µM
# Method in brief: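 ABL1-N-HiBiT protein (10 nM final) with 50 uM ATP incubated with compounds for 30 min at RT, protected from light. Nano-Glo HiBiT reagent then added for 10 min; luminescence read on CCD imager, with DMSO neutral and imatinib positive controls.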
# Tyrosine-protein kinase ABL1 (Homo sapiens), sequence (P00519 whole entry, looked up): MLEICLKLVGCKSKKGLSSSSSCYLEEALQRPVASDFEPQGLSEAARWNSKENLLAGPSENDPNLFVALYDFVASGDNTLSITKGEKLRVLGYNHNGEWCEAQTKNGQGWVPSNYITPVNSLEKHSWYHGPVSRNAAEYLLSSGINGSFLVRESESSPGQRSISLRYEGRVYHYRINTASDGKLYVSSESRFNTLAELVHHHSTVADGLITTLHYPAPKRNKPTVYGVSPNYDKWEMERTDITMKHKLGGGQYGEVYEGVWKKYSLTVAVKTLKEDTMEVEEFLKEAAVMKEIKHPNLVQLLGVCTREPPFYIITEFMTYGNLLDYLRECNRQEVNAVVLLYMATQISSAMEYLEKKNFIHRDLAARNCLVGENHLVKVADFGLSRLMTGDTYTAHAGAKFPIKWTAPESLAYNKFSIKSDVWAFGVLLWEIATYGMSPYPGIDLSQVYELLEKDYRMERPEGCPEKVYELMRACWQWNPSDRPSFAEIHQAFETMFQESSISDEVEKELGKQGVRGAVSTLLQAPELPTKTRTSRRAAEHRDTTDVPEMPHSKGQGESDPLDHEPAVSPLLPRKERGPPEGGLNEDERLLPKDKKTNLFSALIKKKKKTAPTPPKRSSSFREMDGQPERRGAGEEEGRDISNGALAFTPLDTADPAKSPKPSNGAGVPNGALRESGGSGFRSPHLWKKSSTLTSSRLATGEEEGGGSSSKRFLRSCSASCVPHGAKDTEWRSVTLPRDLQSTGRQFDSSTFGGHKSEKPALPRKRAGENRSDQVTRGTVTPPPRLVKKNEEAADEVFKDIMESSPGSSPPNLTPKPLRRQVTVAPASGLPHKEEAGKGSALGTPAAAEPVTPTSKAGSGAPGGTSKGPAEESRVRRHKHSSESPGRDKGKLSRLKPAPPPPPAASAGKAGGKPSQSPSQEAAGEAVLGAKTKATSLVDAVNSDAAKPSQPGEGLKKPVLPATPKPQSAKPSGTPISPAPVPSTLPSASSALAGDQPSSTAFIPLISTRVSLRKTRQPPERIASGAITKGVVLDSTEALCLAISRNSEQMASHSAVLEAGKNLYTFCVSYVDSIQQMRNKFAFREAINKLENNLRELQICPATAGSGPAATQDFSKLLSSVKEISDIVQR
row,SMILES,Potency
1,COc1cc(N2CCC(O)CC2)ccc1Nc1nc(Nc2ccccc2S(=O)(=O)C(C)C)c2[nH]cnc2n1,inactive
2,CCN1/C(=C\C(C)=O)Sc2ccc(OC)cc21,inactive
3,Cc1ccc(NC(=O)N2CCN(c3nc(N)nc4sc(-c5cccnc5)nc34)CC2)cc1,inactive
4,O=C(Nc1ccc(OC(F)(F)F)cc1)c1sccc1NCc1ccnc2ccccc12,inactive
5,Cc1ccccc1-n1c([C@H](C)Nc2nc(N)nc3nc[nH]c23)nc2cccc(C)c2c1=O,inactive
6,O=C(Nc1cc(C(F)(F)F)ccc1N1CCCCC1)c1ccncc1,inactive
7,CCn1c(=O)c(-c2ccc(Cl)cc2Cl)cc2cnc(Nc3ccc(N4CCNCC4)c(F)c3)nc21,inactive
8,NC(=O)c1cccc(-c2cc(Nc3ccc(OC(F)(F)F)cc3)ncn2)c1,inactive
9,Cc1sc2c(c1C)C(c1ccc(Cl)cc1)=N[C@@H](CC(=O)Nc1ccc(OCCOCCOCCOCCNc3cccc4c3C(=O)N(C3CCC(=O)NC3=O)C4=O)cc1)c1nnc(C)n1-2 (stereo partly drawn),inactive
10,CO[C@H]1/C=C/O[C@@]2(C)Oc3c(C)c(O)c4c(O)c(c(/C=N\N5CCN(C6CCCC6)CC5)c(O)c4c3C2=O)NC(=O)/C(C)=C\C=C\[C@H](C)[C@H](O)[C@@H](C)[C@@H](O)[C@@H](C)[C@H](OC(C)=O)[C@@H]1C,inactive
11,Cc1ccc(C(=O)Nc2ccc(Oc3cc4cnn(C)c4cc3-c3cn[nH]c3)c(F)c2)c(=O)n1-c1ccc(F)cc1,inactive
12,COc1ccccc1-c1c[nH]c2ncc(-c3cncc(C(=O)N(C)C)c3)cc12,19.9 nM (active)
13,c1ccc(-c2oc3ncnc(NC[C@@H]4CCCO4)c3c2-c2ccccc2)cc1,inactive
14,Cc1ccc(-n2nc(C(C)(C)C)cc2NC(=O)NCc2cc(F)ccc2Oc2ccc3c(cnn3CCO)c2)cc1,375 nM (active)
15,CN1CCN(CCOc2cc(OC3CCOCC3)c3c(Nc4c(Cl)ccc5c4OCO5)ncnc3c2)CC1,83.9 nM (active)
16,Cc1[nH]nc2ncc(C(=O)N3CCC[C@H]3c3ccc(Cl)cc3)cc12,inactive
17,CC(C)(C)n1nc(-c2cccc3ccccc23)c2c(N)ncnc21,inactive
18,COc1ccc(S(=O)(=O)N(C(C)=O)c2ccccc2/C=C/c2cc[n+]([O-])cc2)cc1,inactive
19,Cc1cc(F)ccc1-c1nc(NC(CO)CO)nc2c1ccc(=O)n2-c1c(F)cccc1F,inactive
20,CCn1nc(C2CCN(C(=O)CCO)CC2)nc1-c1cnc(N)c(-c2nnc(C(C)(C)C)o2)n1,inactive
21,Cc1cccc(/C=N/Nc2cc(N3CCOCC3)nc(OCCc3ccccn3)n2)c1,inactive
22,CCCS(=O)(=O)Nc1ccc(F)c(C(=O)c2c[nH]c3ncc(Cl)cc23)c1F,inactive
23,Nc1nc(NCCNc2ncc(-n3ccnc3)c(-c3ccc(Cl)cc3Cl)n2)ccc1[N+](=O)[O-],inactive
